Here are results for 28 compounds from PubChem BioAssay (NCATS).

Common to all, as to experiment: qHTS profiling for inhibitors of Plasmodium falciparum proliferation (AID 504749); also: nearly all actives have a fitted effect of over 60% in size
Holding throughout (details): P. falciparum in erythrocytes, SYBR Green DNA, 72 h; series mostly up to 28.7 µM
On the technique in general: In qHTS, concentration-response curves come from the screen itself.

One test relates to CP256. The method, boiled down:
(§1)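 SYBR Green fluorescence of parasite DNA, read after lysis and overnight dark incubation, measured growth over 72 h in erythrocyte culture at 0.3% parasitemia and 2.5% hematocrit. Data normalised to DMSO and 0.29 uM artemisinin, with plate-drift correction.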

For the next test, the system named is CP260. The method, boiled down:
as §1

A further test relates to CP262. The method, boiled down:
as §1

Another test has as its system CP265. In short, it runs like this:
as §1

For the next test, the system named is CP268. The method, boiled down: as §1
In another test the test system is CP269. The method, boiled down:
as §1

Another test has as its system CP286. The method, boiled down:
as §1

A further test has as its system CP291. The method, boiled down: as §1
Another test concerns CP297. In short, it runs like this:
as §1

Another test concerns CP266. In short, it runs like this: as §1

Records with an inconclusive call do not appear. Calls of active or inactive are those of the source. Calls follow the shape of the dose curve; as a rule, active = well fitted inhibition curve with a large enough effect; inconclusive = small, poorly fitted or top-dose-only effect; inactive = flat fitted curve, though single readings scatter.
Potency is read from the fitted curve at half-maximal effect.

Consider `CC(C)=CCC/C(C)=C/C=C/C(C)=C/C=C/C(C)=C/C=C/C=C(C)/C=C/C=C(C)/C=C/C=C(\C)CCC=C(C)C`, for which the Potency result with CP256, in the test on CP260, in the test on CP262, with CP265, with CP268 and with CP269 was “inactive” each time. The Potency result in the test with CP286, with CP291 and in the test with CP297 was “inactive” in each case.
`CN1C(C(=O)Nc2ccccn2)C(=O)c2sc(Cl)cc2S1(=O)=O` (configuration not stated): the Potency entry with CP256, in the test with CP260, in the test on CP262, in the test on CP265, with CP266 and with CP268 was “inactive” in each case. In addition, the Potency entry in the test on CP269, in the test with CP286 and with CP297 was “inactive” throughout.
As to `O=C(NCCNCC(O)COc1ccc(O)cc1)N1CCOCC1` (configuration not stated), the Potency entry with CP256, in the test on CP260, with CP262, with CP265, in the test with CP266 and with CP268 was “inactive” in each case. In addition, the Potency result with CP269, in the test on CP286, in the test on CP291 and with CP297 was “inactive” throughout.
`FC(F)OC(Cl)C(F)(F)F` (configuration not stated): the Potency entry in the test on CP256, in the test with CP260, in the test on CP262, with CP265, with CP266 and in the test with CP269 was “inactive” in each case. The Potency result in the test on CP286, with CP291 and in the test with CP297 was “inactive” in each case.
As to `CCCCO`, the Potency entry in the test with CP256, with CP260, in the test on CP262, in the test with CP265, in the test on CP268 and in the test with CP269 was “inactive” in each case. For the same compound, the Potency entry in the test with CP286, in the test with CP291 and in the test with CP297 was “inactive” each time.
Take `O=C(O)c1cc(N=Nc2ccc(O)c(C(=O)O)c2)ccc1O`: the Potency entry with CP256, in the test on CP260, with CP262, with CP265, in the test with CP266 and in the test with CP268 was “inactive” throughout. Moreover, the Potency entry with CP269, with CP291 and in the test on CP297 was “inactive” throughout.
In the case of `CCC(=O)c1ccc2c(c1)N(CCCN1CCN(CCO)CC1)c1ccccc1S2`, the Potency was 7.08 µM (active) in the test on CP256; 10 µM (active) with CP260; 6.75 µM (active) in the test with CP262; 8.91 µM (active) in the test on CP265; 12 µM (active) in the test with CP268; 9.53 µM (active) in the test with CP269. Also, the results for the Potency with CP286 and in the test on CP291 were 4.47 µM (active) and 15.1 µM (active), respectively.
With `CC(=O)[O][Al][O]C(C)=O`, the Potency result with CP256, with CP260, in the test with CP262, in the test with CP265, in the test with CP266 and in the test with CP286 was “inactive” throughout.
In the case of `C=C1C(CCl)(CCl)C2(Cl)C(Cl)C(Cl)C1(Cl)C2(Cl)Cl` (configuration not stated), the Potency in the test with CP256 was 3.55 µM (active); in the test on CP260, 3.55 µM (active); in the test with CP262 it was 4.78 µM (active); in the test on CP265 it was 3.55 µM (active); with CP268 it was 4.26 µM (active); with CP269, 4.26 µM (active). Moreover, the Potency in the test with CP286 is 3.55 µM (active); with CP291 it was 4.26 µM (active); with CP297, 3.79 µM (active).
In the case of `O=P(O)(O)OC[C@H](O)CO`, the Potency entry with CP256, with CP260, in the test with CP262, with CP265, in the test with CP268 and with CP269 was “inactive” throughout. The Potency entry with CP286, with CP291 and with CP297 was “inactive” each time.
As to `COc1ccc2c(c1)OC(C)(C)C(c1ccccc1)C2c1ccc(OCCN2CCCC2)cc1` (configuration not stated), the Potency is 4.47 µM (active) with CP256; 3.98 µM (active) in the test with CP260; 4.78 µM (active) in the test on CP262; 3.98 µM (active) in the test on CP265; 15.1 µM (active) with CP266; 5.36 µM (active) with CP269. The Potency in the test with CP286 was 3.16 µM (active); in the test with CP291 it was 6.01 µM (active); in the test with CP297, 15.1 µM (active).
Turning to `CN(C)CCCSc1ccccc1NC(=O)/C=C/c1ccccc1`, the Potency entry in the test on CP256, in the test with CP260, in the test with CP262, with CP265, in the test with CP266 and with CP269 was “inactive” in each case. The Potency entry in the test with CP286 and with CP291 was “inactive” in each case.
As for `CO[C@H]1C[C@@H]2CC[C@@H](C)[C@@](O)(O2)C(=O)C(=O)N2CCCC[C@H]2C(=O)O[C@H]([C@H](C)C[C@@H]2CC[C@@H](OC(=O)C(C)(CO)CO)[C@H](OC)C2)CC(=O)[C@H](C)/C=C(\C)[C@@H](O)[C@@H](OC)C(=O)[C@H](C)C[C@H](C)/C=C/C=C/C=C/1C`, the Potency entry in the test on CP256, in the test on CP260, with CP262, with CP265, in the test on CP268 and with CP269 was “inactive” throughout. For the same compound, the Potency entry in the test on CP286, in the test on CP291 and in the test on CP297 was “inactive” in each case.
Consider `O=C(O)[C@H]1C(=CCO)O[C@H]2CC(=O)N12`, for which the Potency result in the test with CP256, in the test on CP260, in the test on CP262, in the test on CP265, in the test with CP268 and with CP269 was “inactive” each time. Further, the Potency entry in the test on CP286, in the test with CP291 and with CP297 was “inactive” throughout.
In the case of `NC(=O)Oc1ccc(Cc2ccccc2)cc1`, the Potency result in the test on CP256, with CP260, in the test on CP262, in the test with CP265, in the test with CP266 and in the test on CP268 was “inactive” in each case. The Potency result with CP269, with CP286 and in the test with CP297 was “inactive” each time.
In the case of `FC(F)(F)COCC(F)(F)F`, the Potency entry with CP256, in the test on CP260, with CP262, with CP265, with CP268 and with CP269 was “inactive” each time. Also, the Potency entry with CP286, with CP291 and in the test on CP297 was “inactive” each time.
As for `CCC(O)c1ccccc1` (configuration not stated), the Potency entry with CP256, in the test with CP260, in the test with CP262, with CP265, with CP268 and in the test with CP269 was “inactive” in each case. In addition, the Potency entry in the test with CP286, in the test with CP291 and with CP297 was “inactive” throughout.
As to `Cc1ccc(S(=O)(=O)O)cc1C`, the Potency entry in the test on CP256, with CP260, with CP262, with CP265, in the test with CP268 and in the test on CP269 was “inactive” in each case. Further, the Potency entry in the test with CP286, in the test on CP291 and with CP297 was “inactive” each time.
Consider `[O]=[Bi][O][Bi]=[O]`, for which the Potency result in the test with CP256, in the test with CP260, in the test on CP262, in the test on CP265, in the test on CP268 and with CP269 was “inactive” in each case. The Potency entry in the test on CP286, with CP291 and in the test on CP297 was “inactive” each time.
Turning to `NCCO/C=C/[C@H](N)C(=O)O`, the Potency result in the test on CP256, with CP260, in the test on CP262, in the test on CP265, in the test with CP268 and in the test with CP269 was “inactive” in each case. Moreover, the Potency entry in the test on CP286, in the test on CP291 and in the test on CP297 was “inactive” each time.
Regarding `S=C=Nc1ccc(N=C=S)cc1`, the Potency result in the test with CP256, in the test with CP260, with CP262, in the test on CP265, in the test on CP268 and in the test on CP269 was “inactive” in each case. In addition, the Potency entry in the test on CP286, in the test on CP291 and in the test on CP297 was “inactive” each time.
Consider `Oc1ccc(Cl)c2c1CCC2`, for which the Potency entry in the test with CP256, with CP260, with CP262, with CP265, in the test on CP268 and in the test on CP269 was “inactive” each time. In addition, the Potency entry in the test with CP286 and in the test on CP291 was “inactive” in each case.
For `CC(C)NCC(O)COc1ccccc1-n1cccc1` (configuration not stated), the Potency entry in the test on CP256, with CP262, in the test with CP265, with CP266, with CP268 and in the test on CP269 was “inactive” throughout. Besides, the Potency result with CP286 and in the test on CP291 was “inactive” in each case.
On to `CC(=O)Oc1cc(C(F)(F)F)ccc1C(=O)O`, for which the Potency result in the test on CP256, in the test with CP262, with CP265, in the test with CP266, with CP268 and in the test with CP269 was “inactive” each time. The Potency result in the test with CP286, in the test with CP291 and in the test on CP297 was “inactive” throughout.
As to `O.O.O.O.O.O.O.O=S(=O)([O-])[O-].[Co+2]`, the Potency was 8.91 µM (active) with CP256; 10 µM (active) with CP260; 11.2 µM (active) with CP265; 7.57 µM (active) in the test with CP269; 10 µM (active) with CP286; 9.53 µM (active) in the test on CP291.
As for `O=C1N=C2SCCN2C(=O)C1Cc1ccc(Cl)cc1` (configuration not stated), the Potency entry in the test with CP256, with CP262, in the test with CP265, in the test on CP266, with CP268 and with CP269 was “inactive” throughout. For the same compound, the Potency entry in the test on CP286, in the test on CP291 and in the test on CP297 was “inactive” throughout.
For `O=[N+]([O-])c1c(Cl)cccc1-c1c[nH]cc1Cl`, the Potency result with CP256, with CP262, in the test on CP265, with CP266, in the test with CP268 and in the test with CP269 was “inactive” in each case. Besides, the Potency result in the test on CP286, in the test on CP291 and in the test on CP297 was “inactive” in each case.
With `O=P(O)(O)CP(=O)(O)O`, the Potency entry in the test with CP256, in the test with CP260, with CP262, with CP266, in the test with CP269 and in the test on CP286 was “inactive” in each case. The Potency entry with CP291 and with CP297 was “inactive” in each case.
